PI4K2A block = blocks human PI4K2A kinase activity. activity change, negative = inhibition, % at 76.9 µM. actives 0.13% (n = 420,000). purified PI4K2A, ADP-Glo luminescence, 1 h; active compounds read low; in the data active means activity change below about -50%; inconclusive means mostly about -30% to -49%
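In this quantitative HTS, ADP production by PI4K2A was quantified luminescently after 1 h at ambient temperature; 100 microM adenosine served as plate-quality control.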
DRD3 agonist = agonists of human D3 dopamine receptor; D3R DiscoveRx beta-arrestin cells, luminescence, 90 min; actives 0.58% (n = 410,000); P35462; AID 652048; max activation, %; in the data active means max activation above about 30%
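Cells at 1500/well, incubated overnight, then treated with pinned compounds (dopamine as control) for 90 min at 37 degrees C. DiscoveRx reagent added for 30 - 60 minutes at room temperature; luminescence read.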
PI5P4Ka inh = inhibitors of human PI5P4K alpha; PI5P4Kalpha enzyme, ADP-Glo luminescence, 60 min; active compounds read low; actives 1.2% (n = 330,000); P48426; max response, %; AID 652105; active means max response of -50% or lower; inconclusive means between -30% and -50%; inactive means -30% or higher; further: value at the top dose of about 77 µM
Target sequence (P48426 whole entry, looked up): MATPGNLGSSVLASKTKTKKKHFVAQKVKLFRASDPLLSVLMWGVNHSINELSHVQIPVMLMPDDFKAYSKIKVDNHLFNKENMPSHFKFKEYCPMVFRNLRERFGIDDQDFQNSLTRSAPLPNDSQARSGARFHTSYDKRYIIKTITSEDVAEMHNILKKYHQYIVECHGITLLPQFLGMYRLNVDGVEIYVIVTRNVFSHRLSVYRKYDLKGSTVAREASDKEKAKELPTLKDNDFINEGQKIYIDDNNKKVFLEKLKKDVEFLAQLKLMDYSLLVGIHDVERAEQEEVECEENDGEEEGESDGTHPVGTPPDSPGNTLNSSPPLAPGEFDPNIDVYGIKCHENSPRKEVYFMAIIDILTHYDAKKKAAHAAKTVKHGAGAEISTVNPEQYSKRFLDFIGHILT
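ADP-Glo luminescence end-point read after a 60 min room-temperature kinase reaction of PI5P4Kalpha plus substrate, initiated with ATP at 5 microM final. Buffer: 0.038 M HEPES pH 7.4, EGTA, 0.1% CHAPS, 5% DMSO.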
DRD3 antagonist = D3 dopamine receptor (human) antagonism | AID 652054 | P35462 | actives 2.5% (n = 360,000) | D3R cells, DiscoveRx beta-arrestin luminescence, antagonist mode; active compounds read low | max response, negative = inhibition, %; in the data active means max response below about -50%; inconclusive means no clear call, values can overlap the other calls
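Cells expressing the human receptor were seeded at 1500 cells/well, incubated overnight at 37 degrees C in 5% CO2, then exposed to library compounds with dopamine controls for 90 minutes at 37 degrees C before luminescent detection.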
LDHA inh = blocks human lactate dehydrogenase A | P00338 | actives 0.15% (n = 480,000) | AID 1347041 | purified LDHA, NADH/diaphorase-resazurin fluorescence; active compounds read low | activity change, % (values are at about 110 or 230 µM); in the data active means activity change below about -30%; inconclusive means mostly about -25% to -30%
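Enzyme activity of human lactate dehydrogenase 5 (2 nM; 0.06 mM NADH, 0.2 mM pyruvate, 5 min, RT) is measured via a resazurin/diaphorase fluorescence readout of residual NADH.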
Numbers stand for hits; - = inactive; ? = inconclusive; . = no result shown. This is a sample that favours compounds with a hit; in the whole collection about 3.3% have one here.

SMILES | PI4K2A block | DRD3 agonist | PI5P4Ka inh | DRD3 antagonist | LDHA inh
Cc1c(Nc2cc(Cl)c3nonc3c2[N+](=O)[O-])c(=O)n(-c2ccccc2)n1C | ? | - | - | -101 | -
CCOC(=O)c1cnc(Nc2ccc(C)c(C)c2)c2ccccc12 | . | . | . | . | -
C/C(=N\NC(=O)C(c1ccccc1)c1ccccc1)c1ccccn1 | - | - | - | -75.7 | -
C[C@@H](CN1C2=NC[C@H](Cc3ccc(O)cc3)N2C[C@H]1Cc1ccc(O)cc1)NC(=O)CCC1CCCCC1 | - | - | - | - | -
CCOC(=O)C1CCCN(CCC(=O)Nc2ccc(C)c(C)c2)C1 (configuration not stated) | - | - | - | ? | -
CC(=O)c1c(C)cc(C)c(CSc2nc(C)cc(=O)[nH]2)c1C | - | 69 | . | - | -
N#C/C(=C\c1ccc(O)c([N+](=O)[O-])c1)C(=O)NCc1ccccc1 | - | - | -50.3 | - | -
OC(CNC1CCCCC1)CON=C1CCSc2c(Cl)cccc21 (configuration not stated) | - | - | - | -66.3 | -
CC1(C)CC(NC(=O)c2cc3ccccc3oc2=O)CC(C)(C)N1 | . | . | . | . | -
COc1ccc(OC(=O)c2ccc(C)c(I)c2)cc1 | . | . | . | . | -
COc1cc(C(=O)NC(CCSC)C(=O)Nc2ccc(N3CCOCC3)cc2)cc(OC)c1OC (configuration not stated) | - | - | - | -73.1 | -
Cc1ccccc1-c1nn2c(=O)cc(N3CCN(C(=O)Nc4ccccc4Cl)CC3)nc2s1 | . | . | . | . | -
CCC1CCc2sc(C(=O)NCC(c3ccc(OC)cc3)N3CCCC3)cc2C1 (configuration not stated) | - | - | - | -89 | -
COc1ccc2cc(C(=O)Nc3ccc(O)cc3)sc(=O)c2c1OC | - | - | - | - | -
c1ccc(N2CCN(CCc3nnc4n3CCCCC4)CC2)cc1 | - | - | . | - | -
S=C(NCc1ccc(Cl)c(Cl)c1)Nc1ccccc1Cl | . | . | . | . | -
Cc1[nH]nc(C(=O)NN=Cc2ccccc2Cl)c1N=NN(C)C | - | - | - | -80.7 | -
CN(C)CCCNC(=O)N1c2ccccc2C=Cc2ccccc21 | - | - | - | -52 | -
CCOc1ccc(/C=C2\SC(=S)N(C)C2=S)cc1 | . | . | . | . | -
COc1cc(-c2cc3nc(NCCOc4ccccc4)ccn3n2)cc(OC)c1OC | - | - | - | - | -
O=C(O[C@@H]1OC2COC(=O)c3cc(O)c(O)c(O)c3-c3c(cc(O)c(O)c3O)C(=O)O[C@@H]([C@H]1O)[C@@H]2O)c1cc(O)c(O)c(O)c1 | ? | 32.1 | -101.5 | - | -
O=C(Nc1n[nH]c(=S)s1)c1ccco1 | - | - | -61 | - | -
C=CCc1cccc(/C=N/NC(=O)C(C)Nc2cccc(C)c2)c1O (configuration not stated) | - | - | - | - | -
O=C(NCc1cccnc1)c1ccc(-c2ccccc2[N+](=O)[O-])o1 | - | - | - | -55 | -
Cc1ccc(Nc2ccc(N3CCN(S(=O)(=O)c4ccc(Br)cc4)CC3)nn2)cc1 | . | . | . | . | -
SMILES | PI4K2A block | DRD3 agonist | PI5P4Ka inh | DRD3 antagonist | LDHA inh
CCN(c1ccccc1)S(=O)(=O)c1ccc(NC(=O)c2nc(S(C)(=O)=O)ncc2Cl)cc1 | - | - | - | -93.4 | -
CN(CC(=O)NCC(F)(F)F)C(=O)Cc1c[nH]c2ccccc12 | . | . | . | . | -
O=c1cc(/N=C/c2coc3c(ccc4ccccc43)c2=O)[nH]c(=S)[nH]1 | - | - | -75 | - | -
O=S(=O)(N/N=C\c1ccc(-c2ccccc2Cl)o1)c1ccccc1 | - | - | - | -52.3 | -
COc1ccc2[nH]c(=O)c(-c3noc(-c4cccs4)n3)cc2c1 | . | . | . | . | -37.9
COc1ccc(/C(=N/OC(=O)c2ccc(Cl)cc2)c2nccc3cc(OC)c(OC)cc23)cc1OC | . | . | . | . | -
CC1CN(CCCCSc2ccccc2)CC(C)O1 (configuration not stated) | - | - | - | - | -
CCN(CC(=O)NCc1cccs1)C(=O)C1CC(=O)N(c2cc(Cl)ccc2OC)C1 (configuration not stated) | . | . | . | . | -
COC(=O)[C@@H](NC(=O)c1ccc(OC2CCN(Cc3ccccn3)CC2)cc1)C(C)C | - | - | - | - | -
COc1ccc(OC)c(CN2CCc3ccccc3C2)c1 | . | . | . | . | -

Screens as filed in PubChem.
